Screening data as filed in PubChem BioAssay.
Measles CPE: compounds protecting cells from measles virus cytopathic effect, primary screen, measles RdRp inhibitor project, single point, MLSMR library, absorbance; Measles virus-infected cells, CPE protection; protection (pct of control), % at 4 µM; 1.5% of 140,000 active; AID 841, 2007; in the data active means protection mostly above about 24%, no sharp cut-off; inactive means mostly below about 26%
CYP2C9 inh: blockers of cytochrome P450 2C9 activity – biochemical, luminescence, ADME assay, primary screen; P11712; CYP2C9 Supersomes, luciferin-H conversion; inhibition, % at 5 µM; 20% of 96,000 active; AID 777, 2007;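 active means blocking of liver enzyme CYP2C9 beyond about 50% at 5 µM, limit read from the data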
CYP2C19 inhib: blockers of cytochrome P450 2C19 activity – biochemical, luminescence, ADME assay, primary screen; P33261; CYP2C19 Supersomes, luciferin-H EGE luminescence, 30 min; inhibition, % at 5 µM; 21% of 96,000 active; AID 778, 2007;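 active means CYP2C19 inhibition above a set limit at 5 µM in the primary screen, cut at about 50% in these data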;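 further: plate controls were negative control wells for no effect and 2.5 mM tranylcypromine positive control for full effect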
Target sequence (P33261 whole entry, looked up): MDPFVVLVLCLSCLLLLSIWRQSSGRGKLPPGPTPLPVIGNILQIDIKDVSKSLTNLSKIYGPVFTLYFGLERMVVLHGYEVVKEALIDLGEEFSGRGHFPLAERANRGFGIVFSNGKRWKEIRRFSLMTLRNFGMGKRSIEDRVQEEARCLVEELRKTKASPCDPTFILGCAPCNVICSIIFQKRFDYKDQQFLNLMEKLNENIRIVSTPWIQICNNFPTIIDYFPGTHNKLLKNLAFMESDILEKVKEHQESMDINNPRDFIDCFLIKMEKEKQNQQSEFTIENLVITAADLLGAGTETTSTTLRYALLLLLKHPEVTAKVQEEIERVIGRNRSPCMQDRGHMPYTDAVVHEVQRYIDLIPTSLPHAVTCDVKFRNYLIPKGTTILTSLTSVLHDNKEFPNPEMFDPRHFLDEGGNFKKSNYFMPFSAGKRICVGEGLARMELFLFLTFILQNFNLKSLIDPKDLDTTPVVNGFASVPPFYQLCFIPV
CYP2C9 act: human CYP2C9 activators, primary screen, biochemical, luminescence. recombinant CYP2C9, luciferin-H conversion; active compounds read high; factor 1 = untreated enzyme, 0 = blocked. activation factor at 5 µM. 1.4% of 96,000 active;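 active means activation factor of 2 or more for CYP2C9 at a 5 µM dose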;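 further: 0 = sulfaphenazole-blocked wells and 1 = vehicle-only wells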
CYP2C19 act: human CYP2C19 activators, primary screen, biochemical, luminescence. recombinant CYP2C19, luciferin-H EGE luminescence; active compounds read high; 0 = fully inhibited enzyme, 1 = untreated enzyme. Cytochrome P450 2C19 (Homo sapiens), P33261. activation factor at 5 µM. 96,000 tested, under 10 active;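 active means activation factor of at least 2 at 5 µM in the primary screen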;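 further: 0 = wells with 2.5 mM tranylcypromine and 1 = vehicle-only wells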
An asterisk follows results filed as active; x = no result shown. Compounds with a hit are over-represented: about 22% of the library has one in this group of screens.

SMILES	Measles CPE	CYP2C9 inh	CYP2C19 inhib	CYP2C9 act	CYP2C19 act
Cc1ccccc1Cn1ccc(-c2ccc3c(c2)OCO3)n1	3.4	50.3*	57.5*	0.5	0.4
CCCc1c(C)nc2ccccc2c1SCCC#N	4.7	x	x	x	x
CCc1ccc(NC(=O)CSCc2nc(N)nc(Nc3ccccc3CC)n2)cc1	5.4	x	x	x	x
Nn1c(CSc2ccccn2)nc2ccccc2c1=O	16.1	2.3	32.6	1	0.7
CC1=C(CC(=O)c2ccccc2)C(=O)c2ccccc2C1=O	4.1	67.5*	62.7*	0.3	0.4
COc1cccc(NS(=O)(=O)CC23CCC(CC2=O)C3(C)C)c1 (stereo unspecified)	5.5	6.2	58.8*	0.9	0.4
CC(C)C(=O)Nc1cccc(C(=O)NCCc2ccc(S(N)(=O)=O)cc2)c1	12.2	75.0*	5.8	0.3	0.9
O=S1(=O)N=C(N(CCO)/N=C/C=C/c2ccccc2)c2ccccc21	9.6	x	x	x	x
COc1ccc(-c2cc(C(F)(F)F)nc(S(C)(=O)=O)n2)cc1	2.9	42.1	5.0	0.6	0.9
O=C(c1ccco1)N1CCN(c2ncnc3c2[nH]c2ccc(Br)cc23)CC1	9.5	90.3*	95.5*	0.1	0
Cc1nc(NCC2CCCO2)c2oc3ccccc3c2n1 (stereo unspecified)	3.4	29.9	42.0	0.7	0.6
CC(C(=O)OCC(=O)Nc1ccc2c(c1)OCO2)N1C(=O)c2ccccc2C1=O (stereo unspecified)	x	68.3*	73.7*	0.3	0.3
C/C(=N\NS(=O)(=O)c1ccccc1)c1cccc(NC(=O)c2cccc(Cl)c2)c1	16.3	x	x	x	x
CCOC(=O)c1[nH]c(C)c(C(=O)OCC(=O)N(CC)C2CCS(=O)(=O)C2)c1C (stereo unspecified)	5.9	27.9	-19.9	0.7	1.2
COc1ccc(NC2=CC(=O)CC(c3ccccc3)C2)c(OC)c1 (stereo unspecified)	5.9	-22.1	61.9*	1.2	0.4
Cc1nn(C)c(C)c1CN(C)C(=O)CCCC(=O)O	9.8	x	x	x	x
O=C(COn1nnc2ccc(Cl)cc21)NC12CC3CC(CC(C3)C1)C2	10.0	14.5	26.0	0.9	0.7
COc1ccc(OC)c(/C=N/NC(=O)c2cc[n+](Cc3ccccc3)cc2)c1	16.0	x	x	x	x
O=c1[nH]c2c(n(C3CCCCC3)c1=O)CCC2	6.8	-31.4	-11.1	1.3	1.1
Cc1ccc(OCCSc2ncnc3nc[nH]c23)cc1	0.9	53.8*	73.0*	0.5	0.3
Cc1cc(Nc2ncc(Cl)cc2Cl)n(-c2ccccc2)n1	7.9	x	x	x	x
CN(C)S(=O)(=O)c1cccc(-c2nnc(SCc3ccc4c(c3)OCCO4)o2)c1	-1.5	92.5*	64.0*	0.1	0.4
CCn1c(SCC(=O)Nc2cc(C)on2)nc2c(c1=O)SC(C)C2 (stereo unspecified)	12.6	62.3*	15.5	0.4	0.8
O=C(COC(=O)c1ccc2[nH]c3c(c2c1)CCCC3)Nc1ccc(Cl)cc1Cl	5.1	x	x	x	x
CCC(CC)C(=O)Nc1cccc(C(=O)Nc2ccc(S(=O)(=O)Nc3ccc(C)cc3)cc2)c1	7.0	90.5*	86.8*	0.1	0.1
SMILES	Measles CPE	CYP2C9 inh	CYP2C19 inhib	CYP2C9 act	CYP2C19 act
Cc1ccc(-n2nnnc2SCCNS(=O)(=O)c2ccccc2)cc1C	1.8	-95.5	74.6*	2*	0.3
FC(F)(F)c1cccc(NC(=S)NCc2ccccn2)c1	4.5	x	x	x	x
Cc1ccc(SC(C)C(=O)Nc2ccccc2-c2ccccc2)cc1 (stereo unspecified)	7.1	x	x	x	x
COc1ccc(NC(=O)N(CCN2CCCC2)Cc2cc3cc(OC)c(OC)cc3[nH]c2=O)cc1	33.9	75.0*	2.4	0.3	1
Cc1ccc2nc(SCC(=O)N3c4ccccc4CC3C)c(C)cc2c1 (stereo unspecified)	7.3	67.3*	37.6	0.3	0.6
O=c1oc(-c2ccccc2Cl)nc2ccsc12	2.7	14.5	77.4*	0.9	0.2
Clc1ccc(OCc2nnnn2-c2ccccc2)cc1	12.7	x	x	x	x
CCOC(=O)N1CCC2(CC1)C(C#N)=C(N)OC1=C2C(=O)CC(C)C1 (stereo unspecified)	3.9	68.2*	16.1	0.3	0.8
CC(C)OCCCNC(=O)C(C)Oc1ccccc1 (stereo unspecified)	10.9	8.7	31.3	0.9	0.7
Cc1ccccc1Cn1nc(C)c(NC(=O)c2noc3c2CC(C(C)(C)C)CC3)c1C (stereo unspecified)	10.0	48.3	27.9	0.5	0.7
Cc1ccc(S(=O)(=O)C2(C(=O)N3CCCCC3C)CC2)cc1 (stereo unspecified)	19.5	6.6	71.8*	0.9	0.3
CCc1ccc(NC(=O)CS(=O)CC(=O)Nc2ccc(F)cc2F)cc1 (stereo unspecified)	3.7	17.0	1.9	0.8	1
Cc1ccc(C)c(S(=O)(=O)Nc2ccccc2C(=O)Nc2cc(C)on2)c1	5.2	55.4*	9.8	0.4	0.9
O=C1O/C(=C/c2ccccc2)N=C1c1ccccc1	2.1	x	x	x	x
Cc1cccc(NS(=O)(=O)c2ccc(C)c(C(=O)OCC(=O)Nc3cc(C)on3)c2)c1	28.0	94.0*	89.4*	0.1	0.1
O=[N+]([O-])c1ccc(Oc2cccc(Br)c2)c2ccncc12	6.7	16.0	58.5*	0.8	0.4
CCc1sc(N(C(=O)Cc2ccccc2)c2ccccc2)nc1-c1ccccc1	13.7	37.7	17.6	0.6	0.8
Cc1ccnc(NC(=O)CCCOc2cc(=O)n(C)c3ccccc23)c1	6.7	-32.6	0.9	1.3	1
CCCNS(=O)(=O)c1ccc(CCC(=O)NCC2CCCO2)cc1 (stereo unspecified)	6.8	x	x	x	x
CCc1nc(SCC(=O)N2c3ccccc3CC2C)c2c(C)c(C)sc2n1 (stereo unspecified)	27.2	99.2*	63.5*	0	0.4
CCN(Cc1ccccc1)C(=O)Cn1c(=O)n(CC(=O)NCc2ccco2)c(=O)c2sccc21	6.8	82.4*	14.8	0.2	0.9
O=C(CSCc1ccco1)c1ccc(Cl)s1	5.9	24.3	12.4	0.8	0.9
CCOC(=O)C1=C(C)OC(N)=C(C#N)C1C1CCCCC1 (stereo unspecified)	12.3	30.7	84.4*	0.7	0.2
CC1(C)C2CCC1(CS(=O)(=O)Nc1ccc(S(=O)(=O)N3CCCC3)cc1)C(=O)C2 (stereo unspecified)	3.9	x	x	x	x
Cc1nc(SCC(=O)Nc2ccc(C)c(F)c2)c2oc3ccccc3c2n1	21.2	93.0*	79.4*	0.1	0.2
